In PubChem BioAssay (Tox21):
Values joined by “and” are separate entries in the source; they are usually repeats but may differ in a detail not shown here. Equal entries are not always repeated. Results filed as inconclusive are left out. Some structures have more than one record in an assay (separate samples or runs), and their calls can disagree. Active and inactive are the calls of the source. Unless noted, calls come from the whole dose curve.

Test: qHTS assay to identify small molecule agonists of the hypoxia (HIF-1) signaling pathway (AID 1224846; active = well fitted activation curve with a large enough effect in the signal ratio in the repeat runs, not every such curve was filed as active; the % refers to the signal ratio)
Details: HRE-bla ME-180 cells, beta-lactamase ratio, 17 h; series mostly up to 76.8 µM; activation: at the top concentration
Procedure, shortened: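 Compounds from the Tox21 10K library, dissolved in DMSO, are tested for induction of a hypoxia response element–controlled beta-lactamase reporter in ME-180 cells. Exposure lasts 17 hrs at 37C after a 5 hr settling period, followed by CCF4-AM FRET substrate.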
% is set by controls: 0 for no effect and ±100 for the full control effect; potency is the fitted concentration of half-maximal effect.

Compound | activation | Potency
CCCCC/C=C/C=C/C=O | 0.399% (inactive) | –
c1ccc2c(c1)c1cccc3ccc4cccc2c4c31 | – | 43.4 µM (active) and inactive
Cc1ccc(C(=O)c2cc(O)c(O)c([N+](=O)[O-])c2)cc1 | 4.83% (inactive) | –
O=C1OC2(c3cc(Br)c(O)c(Br)c3Oc3c2cc(Br)c(O)c3Br)c2c(Cl)c(Cl)c(Cl)c(Cl)c21 | 0.507% [at 35.5 µM] (inactive) | –
O=[N+]([O-])c1ccc2c(c1)Cc1ccccc1-2 | – | inactive
S=C(NC1CCCCC1)NC1CCCCC1 | – | inactive
Nc1ccc(Nc2ccccc2)cc1 | – | inactive
Nc1ccccc1N | -1.02% (inactive) | –
Brc1cc(Oc2cc(Br)c(Br)c(Br)c2Br)c(Br)c(Br)c1Br | – | inactive

Test: qHTS assay to identify small molecule agonists of H2AX - cell viability counter screen (AID 1224847); note: nearly all actives have a fitted effect of over 30% in size; for activity change, negative = cytotoxicity: top concentration of the series differs between compounds
Details: CHO-K1 viability, CellTiter-Glo luminescence, 3 h; series mostly up to 154 µM; activity change, negative = cytotoxicity: at the top concentration
Procedure, shortened: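 We seed wild-type CHO-K1 cells overnight, treat them for 3 hr at 37C with compounds in 15-concentration series, and quantify remaining viability by CellTiter-Glo luminescence.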

Compound | Potency | activity change, negative = cytotoxicity
CCCCC/C=C/C=C/C=O | inactive | –
CC(CCC(=O)O)(c1ccc(O)cc1)c1ccc(O)cc1 | inactive | –
CCCc1c(OCCCCc2nn[nH]n2)ccc(C(C)=O)c1O | inactive | –
c1ccc2c(c1)c1cccc3ccc4cccc2c4c31 | inactive | –
O=C(/C=C/C=C/c1ccc2c(c1)OCO2)N1CCCCC1 | – | -8.19% (inactive)
COC(=O)C1=C(C)NC(C)=C(C(=O)OCCN(C)Cc2ccccc2)C1c1cccc([N+](=O)[O-])c1 (configuration not stated) | 44.7 µM (active) and 49.2 µM (active) | –
CNCCCC12CCC(c3ccccc31)c1ccccc12 | 113 µM (active) | –
O=C(Nc1ccc([N+](=O)[O-])cc1Cl)c1cc(Cl)ccc1O | 2.84 µM (active) | –
CC(=O)Oc1ccccc1C(=O)Nc1ncc([N+](=O)[O-])s1 | 9.16 µM (active) and 24.7 µM (active) | –
Cc1c(OCC(F)(F)F)ccnc1CS(=O)c1nc2ccccc2[nH]1 (configuration not stated) | inactive | –
CN(C)c1nc(N(C)C)nc(N(C)C)n1 | inactive | –
CN1C(C(=O)Nc2ccccn2)=C(O)c2ccccc2S1(=O)=O | inactive | –
CC(C)OC(=O)C(C)(C)Oc1ccc(C(=O)c2ccc(Cl)cc2)cc1 | 50.5 µM (active) | –
Nc1ccc(S(=O)(=O)Nc2cnc3ccccc3n2)cc1 | inactive | –
CC(C)(C)NC(=O)[C@H]1CC[C@H]2[C@@H]3CC[C@H]4NC(=O)C=C[C@]4(C)[C@H]3CC[C@]12C | – | -3.44% [at 70.9 µM] (inactive)
Cc1ccc(C(=O)c2cc(O)c(O)c([N+](=O)[O-])c2)cc1 | – | 2.52% [at 70.9 µM] (inactive)
CC(C)=CCC/C(C)=C\CO | inactive | –

Compound | Potency | activity change, negative = cytotoxicity
Cc1[nH]c(=O)c(C#N)cc1-c1ccncc1 | inactive | –
CN(C)CCC=C1c2ccccc2CCc2ccccc21 | 113 µM (active) and inactive | –
C#C[C@]1(O)CC[C@H]2[C@@H]3CCC4=Cc5oncc5C[C@]4(C)[C@H]3CC[C@@]21C | 89.8 µM (active) | –
CN(C)CCN(Cc1cccs1)c1ccccn1 | inactive | –
O=C1OC2(c3cc(Br)c(O)c(Br)c3Oc3c2cc(Br)c(O)c3Br)c2c(Cl)c(Cl)c(Cl)c(Cl)c21 | 7.14 µM (active) | –
O=[N+]([O-])c1ccc2c(c1)Cc1ccccc1-2 | inactive | –
O=C(O)c1ccccc1Nc1cccc(C(F)(F)F)c1 | inactive | –
S=C(NC1CCCCC1)NC1CCCCC1 | – | -6.75% (inactive)
COc1cccc2c1C(=O)c1c(O)c3c(c(O)c1C2=O)C[C@@](O)(C(=O)CO)C[C@@H]3O[C@H]1C[C@H](N)[C@H](O)[C@H](C)O1 | inactive | –
c1cc(N(CC2CO2)CC2CO2)ccc1OCC1CO1 (configuration not stated) | inactive | –
C[C@]12CCC(=O)C=C1CC[C@@H]1[C@@H]2C(=O)C[C@@]2(C)[C@H]1CC[C@]2(O)C(=O)CO | inactive | –
Cc1cc2nc3c(=O)[nH]c(=O)nc-3n(C[C@H](O)[C@H](O)[C@H](O)CO)c2cc1C | inactive | –
Nc1ccc(Nc2ccccc2)cc1 | 89.8 µM (active) and 50.5 µM (active) | –
CCCCc1oc2ccccc2c1C(=O)c1cc(I)c(OCCN(CC)CC)c(I)c1 | 80.7 µM (active) and 43.8 µM (active) | –
Nc1ccccc1N | – | -0.131% (inactive)
Brc1cc(Oc2cc(Br)c(Br)c(Br)c2Br)c(Br)c(Br)c1Br | inactive | –
O=C(c1ccc(OCCN2CCCCC2)cc1)c1c(-c2ccc(O)cc2)sc2cc(O)ccc12 | 113 µM (active) and inactive | –

Test: qHTS assay to identify small molecule antagonists of the estrogen related receptor (ERR) signaling pathway from Tox21 library (AID 1224848; active = well fitted inhibition curve with a large enough effect in the repeat runs; note: nearly all actives have a fitted effect of over 50% in size)
Details: ERR reporter cell line, luciferase antagonist mode, 18 h; series mostly up to 92.4 µM; activity, negative = inhibition: at the top concentration
Procedure, shortened: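 Quantitative high-throughput format: ERR reporter cells (2,000/well) pre-incubated 6 h, treated 18 h at 37 C with compounds in DMSO alongside positive and negative controls, then read by ONE-Glo luminescence.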

Compound | Potency | activity, negative = inhibition
CCCCC/C=C/C=C/C=O | inactive and 54.5 µM (active) | –
CC(CCC(=O)O)(c1ccc(O)cc1)c1ccc(O)cc1 | inactive | –
c1ccc2sc(SSN3CCOCC3)nc2c1 | – | 7.52% (inactive)
O=C(/C=C/C=C/c1ccc2c(c1)OCO2)N1CCCCC1 | inactive | –
Cc1c(OCC(F)(F)F)ccnc1CS(=O)c1nc2ccccc2[nH]1 (configuration not stated) | inactive | –
Nc1ncnc2nc[nH]c12 | inactive | –
Cc1ccc(C(=O)c2cc(O)c(O)c([N+](=O)[O-])c2)cc1 | 30.6 µM (active) and 26.6 µM (active) | –
C#C[C@]1(O)CC[C@H]2[C@@H]3CCC4=Cc5oncc5C[C@]4(C)[C@H]3CC[C@@]21C | 24.3 µM (active) and 23.7 µM (active) | –
O=C1OC2(c3cc(Br)c(O)c(Br)c3Oc3c2cc(Br)c(O)c3Br)c2c(Cl)c(Cl)c(Cl)c(Cl)c21 | – | -21.1% [at 42.5 µM] (inactive)
O=[N+]([O-])c1ccc2c(c1)Cc1ccccc1-2 | inactive | –
S=C(NC1CCCCC1)NC1CCCCC1 | 15.1 µM (active) and inactive | –
COc1cccc2c1C(=O)c1c(O)c3c(c(O)c1C2=O)C[C@@](O)(C(=O)CO)C[C@@H]3O[C@H]1C[C@H](N)[C@H](O)[C@H](C)O1 | inactive | –
c1cc(N(CC2CO2)CC2CO2)ccc1OCC1CO1 (configuration not stated) | 61.2 µM (active) and 54.5 µM (active) | –
CCCCc1oc2ccccc2c1C(=O)c1cc(I)c(OCCN(CC)CC)c(I)c1 | 48.9 µM (active) and 29.8 µM (active) | –
